From PubChem
HT1080-NT tox – kills 2HG-producing HT-1080-NT fibrosarcoma cells | Potency, µM (highest dose often 46.1 µM), without a hit: top-dose activity, negative = less viability, most hits filed as cytotoxic | HT-1080-NT fibrosarcoma viability, CellTiter-Glo ATP luminescence, 48 h | 360,000 compounds, 1.6% hits;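 also: NT is the 2HG producing partner of a matched IDH1 knockdown line; 0% = DMSO-treated cells and -100% = media-only wells without cells; nearly all actives have a fitted effect of over 55% in size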
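Luminescent CellTiter-Glo readout after 48 hours of compound exposure at 37 degrees C defined viability of HT-1080-NT cells. Activity was normalized to DMSO wells and cell-free media wells; concentration-response curves were fitted and assigned curve classes.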
MCF10A rerep – induces DNA re-replication in MCF 10a normal breast cells; AID 624296; 350,000 compounds, 2.9% hits; Potency, µM (series often up to 46.1 µM), for inactives: at the highest dose activity, positive = re-replication, most hits filed as activators; MCF 10A DNA re-replication, Hoechst nuclear intensity, 48 h; also: % of control where 0% means no effect; nearly all actives have a fitted effect of over 50% in size
KB-V1 MDR tox – KB-V1 MDR subline cytotoxicity. KB-V1 MDR cells viability, CellTiter-Glo, 72 h. 400,000 compounds, 3.4% hits. Potency, µM (titrated, usually from 46.1 µM), actives largely listed as cytotoxic. AID 1347076; also: % is scaled to controls: 0 for no effect and ±100 for the full control effect; nearly all actives have a fitted effect of over 60% in size
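Drug-selected KB-V1 cells, grown in DMEM lacking phenol red with 10% FBS, receive compound titrations; after three days at 37 degrees C, surviving cell ATP is quantified by CellTiter-Glo luminescence and responses normalized and curve-fitted.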
KB-3-1 cytotox – kills parental KB-3-1 adenocarcinoma cells. KB-3-1 viability, CellTiter-Glo ATP luminescence, 72 h. AID 1347075. Potency, µM (top dose mostly 46.1 µM), hits mostly cytotoxic. 400,000 compounds, 1.4% hits; also: % is scaled to controls: 0 for no effect and ±100 for the full control effect; nearly all actives have a fitted effect of over 60% in size
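Viability of parental KB-3-1 cells, measured by CellTiter-Glo luminescence, followed a 72 h incubation at 37 °C with pinned compounds in phenol-red-free DMEM containing 10% FBS.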
SW480 rerep – inducers of DNA re-replication in SW480 colon cancer cells | SW480 DNA re-replication, Hoechst DNA content imaging, 48 h | Potency, µM (titrated, usually from 46.1 µM), without a hit: top-dose re-replication activation, usual class: activators | 340,000 compounds, 1.8% hits; also: % of control where 0% means no effect; nearly all actives have a fitted effect of over 55% in size
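First, 250 cells per well were seeded. Next, compound or vehicle (23 nL) was pinned in, plates sat 48 hr at 37 C. Finally Hoechst was added for 40 min before fluorescence scanning.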
HT1080 IDH1KD tx – toxicity to HT-1080 IDH1 knockdown cells (counter line). HT-1080 IDH1 knockdown viability, ATP luminescence, 48 h. Potency, µM (titrated, usually from 46.1 µM), for inactives: at the highest dose activity, negative = toxicity, most hits filed as cytotoxic. 360,000 compounds, 2% hits;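 also: 0% = DMSO wells and -100% = cell-free medium wells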
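Assay cells: HT-1080 with IDH1 knockdown, 750 per well, RPMI/5% FBS. Exposure: 48 h at 37 °C following 2 h pre-incubation. Read: CellTiter-Glo luminescence; fitted concentration-response, curve class assigned.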
* marks the source's active call; other numbers are inactive results; [ ] = dose if it differs, or a comment. Shown are actives, neighbours in structure and some others; about 8% of the full set was active somewhere. Calls follow the shape of the dose curve; as a rule, active = well fitted curve in the direction sought with a large enough effect; inconclusive = small, poorly fitted or top-dose-only effect, or another doubt; inactive = no such curve, though single readings can be large; an effect the other way counts as inactive or inconclusive. Potency is read from the fitted curve at half-maximal effect.

For COCc1cc(C)nc(SCC(=O)Nc2cccc(C)c2C)c1C#N the results were HT1080-NT tox 8%, MCF10A rerep -8%, KB-V1 MDR tox inactive, KB-3-1 cytotox inactive, SW480 rerep -10% and HT1080 IDH1KD tx 7%.
Screening C=CCn1c(=S)[nH]c2nc3c(cc2c1=O)CCCC3 returned HT1080-NT tox 8.9µM*, MCF10A rerep inconclusive, KB-V1 MDR tox inactive, KB-3-1 cytotox inconclusive, SW480 rerep 1% and HT1080 IDH1KD tx 8.9µM*.
Screening Cc1nc(Nc2ccc(Cl)c(Cl)c2)sc1C(=O)Nc1ccccc1 returned HT1080-NT tox inconclusive, MCF10A rerep 23µM*, KB-V1 MDR tox inactive, KB-3-1 cytotox inconclusive, SW480 rerep 28% and HT1080 IDH1KD tx -23%.
Screening COc1cc2nc(N(CCCN(C)C)C(=O)c3ccc(S(=O)(=O)N4CCc5ccccc5C4)cc3)sc2cc1OC returned HT1080-NT tox -1%, MCF10A rerep 9%, KB-V1 MDR tox inactive, KB-3-1 cytotox inactive, SW480 rerep inconclusive and HT1080 IDH1KD tx -2%.
For C/C(=N\N1CCN(C2c3ccccc3-c3ccccc32)CC1)c1ccncc1 the results were HT1080-NT tox 4%, MCF10A rerep 15%, KB-V1 MDR tox 18µM*, KB-3-1 cytotox inconclusive, SW480 rerep -2% and HT1080 IDH1KD tx -5%[9.24 µM].
Cc1nc(-c2coc3cc(O)c(C)cc3c2=O)cs1 was read as HT1080-NT tox 18µM*, MCF10A rerep 2%, KB-V1 MDR tox inconclusive, KB-3-1 cytotox inconclusive, SW480 rerep -8% and HT1080 IDH1KD tx 23µM*.
For COC(Cn1c(-c2cccc(S(=O)(=O)N(C)C)c2)n[nH]c1=S)OC the results were HT1080-NT tox 9%, MCF10A rerep 0%, KB-V1 MDR tox inactive, KB-3-1 cytotox inactive, SW480 rerep -6% and HT1080 IDH1KD tx 6%.
`O=C(CSc1nc(C2CC2)nc2ccccc12)N1c2ccccc2Sc2ccc(C(F)(F)F)cc21` gave HT1080-NT tox -3%, MCF10A rerep 24%, KB-V1 MDR tox 18µM*, KB-3-1 cytotox inconclusive, SW480 rerep 11% and HT1080 IDH1KD tx -10%.
Screening COc1ccccc1N1CCN(C(=O)COc2cc(C)ccc2C)CC1 returned HT1080-NT tox -3%, MCF10A rerep 12%, KB-V1 MDR tox inactive, KB-3-1 cytotox inactive, SW480 rerep 2% and HT1080 IDH1KD tx -6%.
For N#Cc1c(Cl)cccc1-n1ccnc1 the results were HT1080-NT tox -2%[9.24 µM], MCF10A rerep 10%, KB-V1 MDR tox inactive, KB-3-1 cytotox inactive, SW480 rerep -4% and HT1080 IDH1KD tx -6%.
`COc1cc2c(cc1NC(=O)CN1C(=O)NC3(CCc4ccccc43)C1=O)oc1ccccc12` (stereo unspecified) gave HT1080-NT tox 23µM*, MCF10A rerep inconclusive, KB-V1 MDR tox inconclusive, KB-3-1 cytotox inactive, SW480 rerep inconclusive and HT1080 IDH1KD tx 15µM*.
Screening O=C(Nc1cc(Cl)cc(Cl)c1)c1cccc(OC(F)F)c1 returned HT1080-NT tox -13%, MCF10A rerep inconclusive, KB-V1 MDR tox 16µM*, KB-3-1 cytotox 13µM*, SW480 rerep 3% and HT1080 IDH1KD tx -5%.
For Cc1ccc(S(=O)(=O)NCCC(c2ccccc2)c2ccco2)cc1 (stereo unspecified) the results were HT1080-NT tox -1%, MCF10A rerep 6%, KB-V1 MDR tox 23µM*, KB-3-1 cytotox inactive, SW480 rerep -4% and HT1080 IDH1KD tx -6%.
`O=C(NCCCN1CCOCC1)c1cc2c([nH]c3ccccc32)c(-c2cccc(Br)c2)n1` gave HT1080-NT tox inconclusive, MCF10A rerep 4.6µM*, KB-V1 MDR tox inconclusive, KB-3-1 cytotox inconclusive, SW480 rerep 16% and HT1080 IDH1KD tx inconclusive.
Cc1cc(C)c(C)c(S(=O)(=O)N2CCN(CC(=O)NC(=O)NCc3ccccc3)CC2)c1C was read as HT1080-NT tox 11%, MCF10A rerep 11%, KB-V1 MDR tox inconclusive, KB-3-1 cytotox inactive, SW480 rerep -1% and HT1080 IDH1KD tx 2%.
O=C(Nc1ccc(O)c2c(=O)cc(-c3ccccc3Cl)oc12)c1ccccc1Cl was read as HT1080-NT tox -8%, MCF10A rerep 4%, KB-V1 MDR tox inactive, KB-3-1 cytotox inactive, SW480 rerep 33% and HT1080 IDH1KD tx 0%.
Screening O=C(/C=C/c1ccco1)N1CCN(c2ccccc2)CC1 returned HT1080-NT tox 7%, MCF10A rerep 2%, KB-V1 MDR tox inactive, KB-3-1 cytotox inactive, SW480 rerep 0% and HT1080 IDH1KD tx -5%.
Screening O=c1c2ccccc2c(=O)n(-c2ccccc2)n1CCCCBr returned HT1080-NT tox 7%, MCF10A rerep 7.3µM*, KB-V1 MDR tox inactive, KB-3-1 cytotox inactive, SW480 rerep -2% and HT1080 IDH1KD tx 0%.
Nc1c(C(=O)NC2CCCC2)c2nc3ccccc3nc2n1/N=C/c1cccnc1 was read as HT1080-NT tox 14%, MCF10A rerep 4.1µM*, KB-V1 MDR tox inconclusive, KB-3-1 cytotox inactive, SW480 rerep inconclusive and HT1080 IDH1KD tx 14%.
`COc1ccc(-n2c(=O)[nH]cc(C(=O)Nc3ccc4c(c3)OCO4)c2=O)cc1OC` gave HT1080-NT tox 0%, MCF10A rerep -3%, KB-V1 MDR tox inactive, KB-3-1 cytotox inactive, SW480 rerep -5% and HT1080 IDH1KD tx -5%.
CCOc1ccc(CN2CCN(Cc3cc4ccccc4[nH]3)CC2CCO)cc1 (stereo unspecified) was read as HT1080-NT tox -2%, MCF10A rerep 23µM*, KB-V1 MDR tox inactive, KB-3-1 cytotox inconclusive, SW480 rerep inconclusive and HT1080 IDH1KD tx -14%.
Screening CCCc1nnc2c(N(C)S(=O)(=O)c3ccc(C)cc3)nc3ccccc3n12 returned HT1080-NT tox -4%, MCF10A rerep inconclusive, KB-V1 MDR tox inactive, KB-3-1 cytotox inactive, SW480 rerep -1% and HT1080 IDH1KD tx -12%.
For Cc1ccc(OCC(=O)Nc2ccccc2C(=O)OCc2cc(=O)n3nc(C4CC4)sc3n2)cc1 the results were KB-V1 MDR tox inactive and KB-3-1 cytotox inactive.
`Cc1nc(NC(=O)c2ccccc2)sc1-c1csc(N)n1` gave HT1080-NT tox -19%, MCF10A rerep 16µM*, KB-V1 MDR tox inconclusive, KB-3-1 cytotox 3.7µM*, SW480 rerep -1% and HT1080 IDH1KD tx inconclusive.
